Outcome and AC50 data for four compounds are collected here from PubChem BioAssay (EPA / NIEHS).

Active and inactive are the calls of the source. Rule for the calls: active = hit-call score of the fitted dose curve at least 0.9, where 1 is the maximum; inactive = score below 0.9.

Details in all cases: mRNA level, 48 h; actives raise or lower the signal
Read-out in assay [1]: ABC Transporter (ABCC2), ABCC2 (gene 1244)
In words: LTEA_HepaRG_ABCC2: Life Technologies and Expression Analysis (LTEA) Assay for ABC Transporter (ABCC2) using HepaRG (AID 2283464). In outline:
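Endpoint is ABCC2 transcript level from qRT-PCR, normalized to three housekeeping genes and fitted bidirectionally relative to DMSO. Human HepaRG cells received test chemical for 48 h at up to 100 uM (8 points, half-log steps, 0.5% DMSO), duplicate wells.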

Read-out in assay [2]: Broad substrate specificity ATP-binding cassette transporter ABCG2 (Homo sapiens) (UniProt Q9UNQ0)
The experiment in a line: LTEA_HepaRG_ABCG2: Life Technologies and Expression Analysis (LTEA) Assay for ABC Transporter (ABCG2) using HepaRG (AID 2283465). In outline: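 HepaRG, 48 h exposure, 8-pt half-log series from 100 uM, 0.5% DMSO vehicle, duplicates. Readout: ABCG2 transcript by qRT-PCR (Fluidigm array), housekeeping-normalized; bidirectional curve fit relative to DMSO baseline.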

Read-out in assay [3]: ATP-citrate lyase (ACLY), ACLY (gene 47)
The experiment in a line: LTEA_HepaRG_ACLY: Life Technologies and Expression Analysis (LTEA) Assay for ATP-citrate lyase (ACLY) using HepaRG (AID 2283466). The method in brief:
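qRT-PCR readout of ACLY transcript after 48 h chemical treatment of HepaRG cells; expression normalized to three housekeeping genes. Eight-point half-log series, highest 100 uM, 0.5% DMSO vehicle. Gain or loss fitted against DMSO baseline.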

Read-out in assay [4]: Peroxisomal acyl-coenzyme A oxidase 1 (ACOX1) gene, ACOX1 (gene 51)
The experiment in a line: LTEA_HepaRG_ACOX1: Life Technologies and Expression Analysis (LTEA) Assay for Peroxisomal acyl-coenzyme A oxidase 1 (ACOX1) gene using HepaRG (AID 2283467). In outline: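 HepaRG, 48 h chemical exposure, 8-pt half-log series from 100 uM top, 0.5% DMSO vehicle, duplicates. Readout: ACOX1 mRNA by Fluidigm qRT-PCR, housekeeping-normalized; bidirectional fit vs DMSO baseline.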

Read-out in assay [5]: Alkaline Phosphatase, Placental (ALPP) gene, ALPP (gene 250)
The experiment in a line: LTEA_HepaRG_ALPP: Life Technologies and Expression Analysis (LTEA) Assay for Alkaline Phosphatase, Placental (ALPP) gene using HepaRG (AID 2283468). In outline: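 ALPP transcript level, measured by qRT-PCR and normalized to three housekeeping genes (ACTB, GAPDH, POLR2A), after 48 h dosing of differentiated HepaRG in serum-free induction medium. Top concentration 100 uM with half-log dilutions (8 points, 0.5% DMSO, duplicates); bidirectional fitting relative to DMSO.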

Read-out in assay [6]: Bcl-2 (BAX) gene, BAX (gene 581)
The experiment in a line: LTEA_HepaRG_BAX: Life Technologies and Expression Analysis (LTEA) Assay for Bcl-2 (BAX) gene using HepaRG (AID 2283470). The method in brief: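 qRT-PCR read-out of BAX mRNA, normalized to three housekeeping genes, after 48 h chemical exposure of human HepaRG cells in serum-free induction medium; eight-point half-log series, top 100 uM, 0.5% DMSO vehicle; bidirectional fit versus DMSO.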

Read-out in assay [7]: adenosine kinase (ADK) gene, ADK (gene 132)
In words: LTEA_HepaRG_ADK: Life Technologies and Expression Analysis (LTEA) Assay for adenosine kinase (ADK) gene using HepaRG (AID 2283471). The method in brief:
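Following 48 h exposure of HepaRG cells in 0.5% DMSO (top concentration 100 uM, duplicate wells), ADK mRNA induction or suppression was measured by qRT-PCR, normalised to ACTB/GAPDH/POLR2A, and fitted bidirectionally relative to vehicle.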

Read-out in assay [8]: Alpha-fetoprotein (AFP) gene, AFP (gene 174)
The experiment in a line: LTEA_HepaRG_AFP: Life Technologies and Expression Analysis (LTEA) Assay for Alpha-fetoprotein (AFP) gene using HepaRG (AID 2283472). In outline:
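qRT-PCR (Fluidigm TaqMan) readout of AFP transcript, normalized to three housekeeping genes, fitted bidirectionally against 0.5% DMSO baseline. HepaRG cells received chemicals for 48 h in serum-free induction medium, top concentration 100 uM, half-log steps.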

Read-out in another assay: BCL2L11 (gene 10018)
The experiment in a line: LTEA_HepaRG_BCL2L11: Life Technologies and Expression Analysis (LTEA) Assay for Bcl-2 (BCL2L11) gene using HepaRG (AID 2283473). The method in brief:
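BCL2L11 transcript levels are measured by Fluidigm qRT-PCR, normalized to three housekeeping genes. HepaRG cultures were plated 48 h, then treated 48 h with test chemical (top 100 uM, half-log, 0.5% DMSO vehicle); curves were fitted bidirectionally against DMSO.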

Read-out in assay [9]: Apolipoprotein A-V (APOA5) gene, APOA5 (gene 116519)
In words: LTEA_HepaRG_APOA5: Life Technologies and Expression Analysis (LTEA) Assay for Apolipoprotein A-V (APOA5) gene using HepaRG (AID 2283474). The method in brief: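 APOA5 transcript levels were quantified by qRT-PCR, normalized to three housekeeping genes, after 48 h chemical treatment of HepaRG cells (8 points, 100 uM maximum, half-log steps, 0.5% DMSO). Curves fitted in both directions against vehicle.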

Read-out in assay [10]: Apoptosis regulator Bcl-2 (Homo sapiens) (UniProt P10415)
In words: LTEA_HepaRG_BCL2: Life Technologies and Expression Analysis (LTEA) Assay for Bcl-2 gene using HepaRG (AID 2283475).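 Note: BCL2 transcript by TaqMan qRT-PCR normalised to ACTB GAPDH and POLR2A.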 In outline: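 qRT-PCR read-out (Fluidigm TaqMan) of BCL2 transcript, normalised to three housekeeping genes, after 48 h chemical exposure of HepaRG cells; 8-point half-log series, top 100 uM, 0.5% DMSO vehicle. Gain or loss of signal fitted relative to DMSO baseline.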

Read-out in assay [11]: Bcl-2 (BID) gene, BID (gene 637)
The experiment in a line: LTEA_HepaRG_BID: Life Technologies and Expression Analysis (LTEA) Assay for Bcl-2 (BID) gene using HepaRG (AID 2283476). In outline:
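HepaRG, 48 h exposure, 8-pt half-log series, top 100 uM, 0.5% DMSO vehicle, duplicates. Readout: BID mRNA by TaqMan qRT-PCR; housekeeping-normalized; bidirectional curve fit vs DMSO baseline.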

Read-out in a further assay: Caspase-3 (Homo sapiens) (UniProt P42574)
The experiment in a line: LTEA_HepaRG_CASP3: Life Technologies and Expression Analysis (LTEA) Assay for cysteine-aspartic acid protease (CASP3) using HepaRG (AID 2283477). The method in brief:
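Expression of CASP3 was quantified by TaqMan qRT-PCR against three housekeeping genes (ACTB, GAPDH, POLR2A), bidirectionally versus 0.5% DMSO. HepaRG cultures received compounds in duplicate, top 100 uM with half-log steps, for 48 h in serum-free induction medium.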

Read-out in assay [12]: Cytochrome P450 (CYP24A1), CYP24A1 (gene 1591)
In words: LTEA_HepaRG_CYP24A1: Life Technologies and Expression Analysis (LTEA) Assay for Cytochrome P450 (CYP24A1) using HepaRG (AID 2283478). The method in brief:
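mRNA of CYP24A1 quantified by TaqMan qRT-PCR (ACTB/GAPDH/POLR2A normalization) after 48 h chemical exposure of HepaRG cells, top concentration 100 uM, half-log steps, 0.5% DMSO vehicle, duplicates. Curves fitted bidirectionally against DMSO baseline.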

Read-out in assay [13]: Cytochrome P450 (CYP1A2), CYP1A2 (gene 1544)
In words: LTEA_HepaRG_CYP1A2: Life Technologies and Expression Analysis (LTEA) Assay for Cytochrome P450 (CYP1A2) using HepaRG (AID 2283479). In outline: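 CYP1A2 transcript measured by TaqMan qRT-PCR against three housekeeping genes after 48-hour chemical exposure of HepaRG cells. Eight-point half-log series topping at 100 uM in 0.5% DMSO, duplicates; gain or loss fitted relative to vehicle.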

Read-out in assay [14]: cysteine-aspartic acid protease (CASP8), CASP8 (gene 841)
The experiment in a line: LTEA_HepaRG_CASP8: Life Technologies and Expression Analysis (LTEA) Assay for cysteine-aspartic acid protease (CASP8) using HepaRG (AID 2283480). In outline: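 qRT-PCR readout of CASP8 mRNA, normalized to three housekeeping genes, after 48 h chemical exposure of HepaRG cells; 8-point half-log series, top 100 uM, 0.5% DMSO vehicle. Bidirectional curve fitting against DMSO baseline.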

Read-out in assay [15]: Cytochrome P450 (CYP2B6), CYP2B6 (gene 1555)
The experiment in a line: LTEA_HepaRG_CYP2B6: Life Technologies and Expression Analysis (LTEA) Assay for Cytochrome P450 (CYP2B6) using HepaRG (AID 2283481). In outline:
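CYP2B6 transcript level quantified by qRT-PCR against three housekeeping genes, fitted bidirectionally relative to DMSO. HepaRG cultures received chemicals for 48 h, 8-point half-log series from 100 uM in 0.5% DMSO, duplicate wells, serum-free induction medium.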

Read-out in assay [16]: Cytochrome P450 2C19 (Homo sapiens) (UniProt P33261)
In words: LTEA_HepaRG_CYP2C19: Life Technologies and Expression Analysis (LTEA) Assay for CYP2C19 using HepaRG (AID 2283482). In outline:
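CYP2C19 transcript levels by qRT-PCR, normalized to three housekeeping genes, in HepaRG cells after 48 h chemical exposure. Eight-point half-log series topping at 100 uM, 0.5% DMSO vehicle. Increases and decreases both fitted against DMSO.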

Read-out in the next assay: CYP2C8 (gene 1558)
The experiment in a line: LTEA_HepaRG_CYP2C8: Life Technologies and Expression Analysis (LTEA) Assay for CYP2C8 using HepaRG (AID 2283483). The method in brief: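 HepaRG (human liver line), 48 h chemical exposure, 8-pt half-log series from 100 uM, 0.5% DMSO vehicle. Readout: CYP2C8 transcript by qRT-PCR, housekeeping-normalized. Bidirectional fit vs DMSO baseline.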

Cytochrome P450 2C19 (Homo sapiens), sequence (P33261 whole entry, looked up): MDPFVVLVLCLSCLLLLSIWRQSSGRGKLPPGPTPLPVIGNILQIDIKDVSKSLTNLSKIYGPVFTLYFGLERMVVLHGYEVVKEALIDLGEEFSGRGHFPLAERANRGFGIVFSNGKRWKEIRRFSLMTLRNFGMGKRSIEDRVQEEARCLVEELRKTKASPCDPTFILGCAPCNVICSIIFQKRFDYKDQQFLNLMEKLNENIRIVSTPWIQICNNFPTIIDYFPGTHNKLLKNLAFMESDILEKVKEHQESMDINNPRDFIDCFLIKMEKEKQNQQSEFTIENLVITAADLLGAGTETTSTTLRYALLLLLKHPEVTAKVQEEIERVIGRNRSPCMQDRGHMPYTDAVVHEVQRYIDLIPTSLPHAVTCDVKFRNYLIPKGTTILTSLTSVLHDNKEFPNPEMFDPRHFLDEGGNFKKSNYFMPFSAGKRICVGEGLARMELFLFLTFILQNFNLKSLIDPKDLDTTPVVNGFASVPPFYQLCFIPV
Broad substrate specificity ATP-binding cassette transporter ABCG2 (Homo sapiens), sequence (Q9UNQ0 whole entry, looked up): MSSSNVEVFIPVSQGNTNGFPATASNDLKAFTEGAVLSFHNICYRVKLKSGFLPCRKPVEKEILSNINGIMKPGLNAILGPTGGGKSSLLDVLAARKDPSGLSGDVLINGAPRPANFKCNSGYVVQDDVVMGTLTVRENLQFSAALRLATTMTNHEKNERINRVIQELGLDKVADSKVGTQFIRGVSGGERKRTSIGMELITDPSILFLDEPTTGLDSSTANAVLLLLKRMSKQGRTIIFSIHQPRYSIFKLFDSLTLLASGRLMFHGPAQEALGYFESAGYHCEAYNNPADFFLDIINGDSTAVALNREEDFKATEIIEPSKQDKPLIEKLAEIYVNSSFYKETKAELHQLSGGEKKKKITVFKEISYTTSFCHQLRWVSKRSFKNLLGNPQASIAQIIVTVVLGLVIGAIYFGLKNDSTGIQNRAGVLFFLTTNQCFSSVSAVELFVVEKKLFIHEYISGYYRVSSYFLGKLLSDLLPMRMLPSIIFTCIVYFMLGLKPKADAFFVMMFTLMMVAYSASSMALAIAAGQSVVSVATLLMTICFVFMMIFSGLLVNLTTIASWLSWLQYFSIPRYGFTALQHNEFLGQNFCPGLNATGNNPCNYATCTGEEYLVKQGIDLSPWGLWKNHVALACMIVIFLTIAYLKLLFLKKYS
Caspase-3 (Homo sapiens), sequence (P42574 whole entry, looked up): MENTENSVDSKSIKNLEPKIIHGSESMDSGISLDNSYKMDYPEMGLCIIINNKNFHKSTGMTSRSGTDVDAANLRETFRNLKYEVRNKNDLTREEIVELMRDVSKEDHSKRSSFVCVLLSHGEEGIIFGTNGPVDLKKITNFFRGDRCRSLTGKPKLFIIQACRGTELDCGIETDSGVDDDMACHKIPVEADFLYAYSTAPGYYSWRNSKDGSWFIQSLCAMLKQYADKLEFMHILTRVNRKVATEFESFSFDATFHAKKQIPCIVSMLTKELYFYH
Apoptosis regulator Bcl-2 (Homo sapiens), sequence (P10415 whole entry, looked up): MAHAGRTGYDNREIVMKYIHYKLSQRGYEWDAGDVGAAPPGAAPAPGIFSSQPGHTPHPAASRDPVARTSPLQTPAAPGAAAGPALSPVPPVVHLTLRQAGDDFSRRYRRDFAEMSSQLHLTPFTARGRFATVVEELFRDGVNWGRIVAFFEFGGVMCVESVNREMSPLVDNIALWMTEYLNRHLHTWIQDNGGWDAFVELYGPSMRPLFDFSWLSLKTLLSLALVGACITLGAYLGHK

`CN(C)C(=O)Nc1ccc(Cl)cc1`: the compound was called inactive in assay [1], in assay [2], in assay [3], in [4], in [5] and in assay [6]. For the same compound, the outcome (in assay [7]; in [8]; in the assay with BCL2L11 (gene 10018); in [9]; in [10]; in assay [11]) was inactive. Besides, the call (with Caspase-3 (Homo sapiens); in [12]; in [14]; in [16]; with CYP2C8 (gene 1558)) was inactive. Moreover, the values for the AC50 in [13] and in [15] were 55 µM (active) and 22.5 µM (active), respectively.
As for `CCCCC(CC)COC(=O)c1ccc(C(=O)OCC(CC)CCCC)c(C(=O)OCC(CC)CCCC)c1` (stereo not given), the compound was classed as inactive in assay [1], in assay [2], in assay [3], in [4], in [5] and in assay [6]. Also, the compound was called inactive (in assay [7]; in assay [8]; with BCL2L11 (gene 10018); in [9]; in assay [11]; with Caspase-3 (Homo sapiens)). For the same compound, the compound was classed as inactive (in assay [12]; in assay [13]; in assay [14]; in assay [15]; in [16]; with CYP2C8 (gene 1558)).
As for `ClCCOCCCl`, the compound was classed as inactive in assay [1], in assay [2], in assay [3], in assay [4], in assay [5] and in [6]. Also, the outcome (in assay [7]; in assay [8]; with BCL2L11 (gene 10018); in assay [9]; in assay [11]; with Caspase-3 (Homo sapiens)) was inactive. The compound was classed as inactive (in assay [13]; in assay [14]; in assay [16]; in the assay with CYP2C8 (gene 1558)).
As to `CO[C@@H]1[C@H](OC(=O)NC(=O)CCl)CC[C@]2(CO2)[C@H]1[C@@]1(C)O[C@@H]1CC=C(C)C`, the outcome in assay [1], in assay [2], in assay [3], in assay [4], in [5] and in assay [6] was inactive. For the same compound, the compound was called inactive (in assay [7]; in [8]; in the assay with BCL2L11 (gene 10018); in assay [9]; in [11]; with Caspase-3 (Homo sapiens)). The compound was classed as inactive (in assay [13]; in [14]; in [16]; in the assay with CYP2C8 (gene 1558)). Moreover, the AC50 (usually the midpoint of the concentration-response curve, whichever way the signal moves) in assay [15] was 0.0683 µM (active).
